Results filed as inconclusive are left out. A number with no mark means an inactive call. The source made the active and inactive calls. The call rests on the fitted dose curve; in most records, active means well fitted inhibition curve with a large enough effect; inconclusive means small, poorly fitted or top-dose-only effect; inactive means no such curve, though single readings can be large or run the other way.
Potency means the concentration at half of the fitted maximal effect.
Wherever activity change, negative = inhibition is given: 0% is about no effect.

N-terminal Xaa-Pro-Lys N-methyltransferase 1 (Homo sapiens), sequence (Q9BV86 whole entry, looked up): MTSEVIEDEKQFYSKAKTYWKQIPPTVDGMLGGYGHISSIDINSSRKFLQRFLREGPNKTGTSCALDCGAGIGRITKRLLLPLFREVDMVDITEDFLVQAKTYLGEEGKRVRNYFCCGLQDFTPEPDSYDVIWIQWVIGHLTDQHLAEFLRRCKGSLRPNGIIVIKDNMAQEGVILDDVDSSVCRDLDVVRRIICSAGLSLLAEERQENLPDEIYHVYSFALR

This experiment concerns the target N-terminal Xaa-Pro-Lys N-methyltransferase 1 (Homo sapiens) (UniProt Q9BV86). The experiment is described as follows: qHTS Assay for Inhibitors of N-terminal methyltransferase 1 (NTMT1): MTaseGlo Assay Confirmatory Screen, Round 1. As to conditions: Recombinant NTMT1, MTase-Glo SAH luminescence; series mostly up to 57.1 µM; activity change, negative = inhibition: at the top concentration. In a few lines:
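Luminescence from MTase-Glo conversion of SAH to ATP measured activity after a 30 min RT reaction with 1 µM SPKRIA substrate, 100 µM SAM and 125 nM enzyme. Normalization used no-enzyme and DMSO controls, followed by Hill fitting.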
(In qHTS, concentration-response curves come from the screen itself.)
On to `COc1cc2c(NC3CCN(C)CC3)nc(N3CCN(C)CC3)nc2cc1OCCCN(C)C`, for which the “activity change, negative = inhibition” value was -19.5%. Still for that read-out and setting: with `C[S+](CCC(N)C(=O)O)CC1O[C@@H](n2cnc3c(N)ncnc32)C(O)C1O` (stereo not given in full) the figure was 424%. Still for that read-out and setting: with `COC1C(O)C(CO)OC1n1cnc2c(NC3CCCCC3)ncnc21` (stereo not given) the figure was -3.48%; with `Nc1nc2c([nH]c(=O)n2[C@@H]2O[C@H](CO)[C@@H](O)[C@H]2O)c(=O)[nH]1`, -0.0532% [at 6.33 µM]. The same measure, in the same setting: as for `OC[C@@H]1O[C@@H](n2cnc3c(NC4CCCC4)ncnc32)[C@H](O)[C@H]1O`, the figure is 7.9%. In the case of `Nc1nc2c(ncn2[C@@H]2O[C@H](CO)[C@@H](O)[C@@H]2O)c(=O)[nH]1`, the “activity change, negative = inhibition” value was 1.02%. The same measure, in the same setting: as for `COc1cc2nc(N3CCOCC3)nc(NC3CCN(C)CC3)c2cc1OC`, the figure is -13.7%; as for `OC[C@H]1O[C@@H](n2cnc3c(NC4CCCC4)ncnc32)[C@H](O)C1O` (stereo not given in full), 6.88%; as for `CSCC1OC(n2cnc3c(N)ncnc32)C(O)C1O` (stereo not given), -5.25%.

Consider `OC[C@H]1O[C@@H](n2cnc3cncnc32)[C@H](O)[C@@H]1O`, for which the Potency is 13.7 µM (active). As for `Nc1ncnc2c1ncn2[C@H]1O[C@@H](CNS(=O)(=O)NC(=O)c2cccc(-c3noc(-c4ccccc4F)n3)c2)[C@H](O)[C@@H]1O`, the Potency is 1.93 µM (active). With `CCC(CC)n1ccc2c(C(=O)NCc3c(C)cc(C)[nH]c3=O)cc(C#N)cc21`, the “activity change, negative = inhibition” value is 14.8%. Regarding `Nc1nc(F)nc2c1ncn2[C@@H]1O[C@H](CO)[C@@H](O)[C@@H]1O`, the Potency result is “inactive”. Take `COc1cc2nc(N3CCCN(C)CC3)nc(N3CCN(C)CC3)c2cc1OC`: the “activity change, negative = inhibition” value is 1.01%.

For the molecule `COc1cc2c(NC3CCN(C)CC3)nc(N3CCCCC3)nc2cc1OCCCN(C)C`, the “activity change, negative = inhibition” value was -13.2%.

The values are drawn from PubChem BioAssay AID1347145 (National Center for Advancing Translational Sciences (NCATS), 2019).
